# Screening data from PubChem.
# DT40 TDP1 CPT: qHTS for Inhibitors of human tyrosyl-DNA phosphodiesterase 1 (TDP1): qHTS in cells in presence of CPT. chicken DT40 Tdp1-/-;hTDP1 cells + 20 nM CPT, ATP luminescence, 48 h. Potency, µM (series often up to 46.2 µM), for the others: at the highest dose activity change, negative = growth inhibition, most hits filed as inhibitors. hit rate 12% among 420,000. AID 686979, 2013; further: potency means the concentration at half of the fitted maximal effect; nearly all actives have a fitted effect of over 55% in size
#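 Chicken DT40 Tdp1-/- cells stably complemented with human TDP1 were seeded at 400 cells/well in medium containing 20 nM camptothecin, exposed to pin-transferred compounds, and grown at 37 °C for at least 48 hr. Viability was read as ATP luminescence.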
# TDP1 cell noCPT: qHTS for Inhibitors of human tyrosyl-DNA phosphodiesterase 1 (TDP1): qHTS in cells in absence of CPT; DT40 Tdp1-/- hTDP1 cells, no CPT, ATP luminescence, 48 h; Potency, µM (titrated, usually from 46.2 µM), inactives show top-dose activity change, negative = growth inhibition, usual class: inhibitors; hit rate 15% among 420,000; AID 686978, 2013; further: potency means the concentration at half of the fitted maximal effect; nearly all actives have a fitted effect of over 55% in size
#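 No-CPT arm: Tdp1-/-;hTDP1 DT40 cells (400/well) plus compounds, incubated ≥48 hr at 37 °C. Readout CellTiter-Glo luminescence.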
# HT1080NT lethal: qHTS for induction of synthetic lethality in tumor cells producing 2HG: qHTS for the HT-1080-NT fibrosarcoma cell line. HT-1080-NT fibrosarcoma viability, CellTiter-Glo ATP luminescence, 48 h. Potency, µM (top dose mostly 46.1 µM), for inactives: at the highest dose activity, negative = less viability, usual class: cytotoxic. hit rate 1.6% among 360,000. AID 686970, 2013;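 further: NT is the 2HG producing partner of a matched IDH1 knockdown line; potency means the concentration at half of the fitted maximal effect; 0% = DMSO-treated cells and -100% = media-only wells without cells; nearly all actives have a fitted effect of over 55% in size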
#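 HT-1080-NT; 750 cells/well; 5% FBS RPMI; 48 h compound, 37 degrees C; CellTiter-Glo luminescence; curve fitting and curve-class assignment.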
# IL-1B inflam inh: qHTS for Inhibitors of Inflammasome Signaling: IL-1-beta AlphaLISA Primary Screen; AID 743279, 2014; hit rate 4.7% among 360,000; activity change, % at 57.5 µM; THP-1 LPS/ATP IL-1B secretion, AlphaLISA, 16 h; hits give low values; in the data active means activity change below about -50%; inconclusive means mostly about -30% to -49%
#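 THP-1 cells pretreated 1 hr with compounds (up to 57.5 uM final), then stimulated with LPS (250 ng/mL final) plus ATP (1.25 mM final); secreted IL-1B measured by AlphaLISA after 16 hr, decreased signal indicating inhibition.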
# HT1080 IDH1KD tx: qHTS for induction of synthetic lethality in tumor cells producing 2HG: qHTS for the HT-1080-IDH1KD cell line. HT-1080 IDH1 knockdown viability, ATP luminescence, 48 h. Potency, µM (series often up to 46.1 µM), for inactives: top-dose activity, negative = toxicity, hits mostly cytotoxic. hit rate 2% among 360,000. AID 686971, 2013;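 further: potency means the concentration at half of the fitted maximal effect; 0% = DMSO wells and -100% = cell-free medium wells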
#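 CellTiter-Glo luminescence after 48 h compound exposure at 37 degrees C of IDH1-knockdown HT-1080 cells in 5% FBS RPMI. %Activity scaled between DMSO wells and cell-free media wells, with curves fitted and assigned curve classes.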
# Numbers without * were called inactive; u = inconclusive; x = not tested or not shown; [ ] = another dose, or the depositor's remark. This is a sample that favours compounds with a hit; in the whole collection about 19% have one here. Unless noted, the call rests on the fitted dose curve; in most records, active means well fitted curve in the direction sought with a large enough effect; inconclusive means small, poorly fitted or top-dose-only effect, or another doubt; inactive means no such curve, though single readings can be large; an effect the other way counts as inactive or inconclusive. Unless noted, on the % scale 0 is the no-effect control and ±100 the full control effect.
SMILES,DT40 TDP1 CPT,TDP1 cell noCPT,HT1080NT lethal,IL-1B inflam inh,HT1080 IDH1KD tx
Cc1c(C(=O)NCc2ccc3c(c2)OCO3)oc2ccc(S(=O)(=O)N3CCCCCC3)cc12,u,u,-14%,-16,-1%
Cc1ccc(C)c(SCC(=O)Nc2ccc(C)c(S(=O)(=O)N3CCOCC3)c2)c1,23µM*,13µM*,-1%,-6,-7%
CN=C(c1ccco1)n1c(=S)nc(-c2ccco2)n(C)c1=S,u,u,15%,22,5%
Cc1nn(-c2ccccc2)c(C)c1/C=N/NC(=O)c1cccs1,9.2µM*,15µM*,-17%,13,-7%
Cc1ccc(OCCCCN2CCCC(C)C2)c([N+](=O)[O-])c1 (stereo unspecified),18µM*,23µM*,-2%,-5,4%
CCc1ccc(/C=C/C(=O)c2c(C)cc(C)[nH]c2=O)cc1,16µM*,16µM*,15µM*,-120*,23µM*
CCOc1cccc(CN2CCC(n3cc(C(=O)N4CCCCC4)nn3)CC2)c1O,12%[9.04 µM],-10%,x,x,x
Cc1cc(-c2nnc(CCC(=O)NCc3cc(F)cc(C(F)(F)F)c3)o2)no1,-14%,-1%,-2%,0,-4%
CC1CN(S(=O)(=O)c2ccc(C(=O)Nc3nnc(-c4ccco4)o3)cc2)CC(C)O1 (stereo unspecified),23µM*,u,-28%,7,-17%
COc1ccc(C(=O)N2CCC3(CCCN(C(=O)Nc4cccc(C#N)c4)C3)CC2)cc1,-11%,u,x,x,x
COc1cc(C2C=C(C34CC5CC(CC(C5)C3)C4)NC(=S)N2)cc(OC)c1OC (stereo unspecified),u,5.8µM*,-19%,0,-26%
COc1ccccc1-c1nc(-c2ccccc2)nc(N2CCN(C)CC2)c1C#N,-17%,u,16µM*,-52*,21µM*
COC(=O)c1ccc(C2C(Oc3ccccc3)C(=O)N2CCc2ccc(F)cc2)cc1 (stereo unspecified),u,u,-28%,-7,u
O=C(NNC(=O)C12CC3CC(CC(O)(C3)C1)C2)c1csc(N2CCOCC2)n1,1%,-8%,-4%,-15,-6%
COC(=O)c1ccccc1-c1cc(C)cc2c1OC(CNC(=O)c1cnc(C)cn1)C2 (stereo unspecified),-12%[9.04 µM],18µM*,x,x,x
CCCCOCCCNc1ncnc2c1[nH]c1ccccc12,2.1µM*,2.3µM*,13µM*,-95*,18µM*
N#Cc1cc2c(nc1SCc1ccncc1)CCC2,18µM*,u,u,u,u
Fc1cccc(Cc2c(C3CCCCC3)nc3c4ccccc4ccn23)c1,23µM*,13µM*,0%,0,-1%
O=C(COc1ccccc1)Nc1nnc(-c2ccc(Cl)s2)o1,-5%,u,-9%,23,1%
Cn1c(=O)c2cc(NC(=O)CCc3ccccc3)ccc2n1-c1ccccc1F,12µM*,13µM*,u,40,7.3µM*
CCOc1ccc(C2c3c(oc4cc(C)c(C)cc4c3=O)C(=O)N2CCCN2CCOCC2)cc1 (stereo unspecified),-20%,4%,-7%,-19,-6%
CS(=O)(=O)N1CCC2(CC1)CN(C(=O)Nc1cccc(F)c1)C2,-6%,-25%,x,x,x
COc1ccc(OCC(=O)NCCc2c[nH]c3ccccc23)cc1,-21%,u,-21%,-1,-13%
Cc1cccc(NC(=O)Cn2cc(C(=O)c3ccco3)c3ccccc32)c1C,u,-29%,x,x,x
Cc1ccccc1-c1nc(CN2CCC(C(=O)N3CCC(C(N)=O)CC3)CC2)c(C)o1,18%,-1%,15%,-19,0%
CN(C)C1=NCCN1CC1CCCCCC1,-22%,u,4%,-1,-1%
